Results published in PubChem BioAssay (Tox21).
Records with an inconclusive call do not appear. Calls of active or inactive are those of the source. Unless noted, calls follow the shape of the dose curve; as a rule, active = well fitted curve in the direction sought with a large enough effect in the repeat runs; inconclusive = weak or mixed curves; inactive = no such curve, though single readings can be large; an effect the other way counts as inactive or inconclusive.

What was measured:
[1] = qHTS assay for small molecule agonists of the p53 signaling pathway (AID 651631; calls by dose curve; also: nearly all actives have a fitted effect of over 15% in size)
Outline: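 HCT-116 cells carrying a beta-lactamase reporter under p53 response elements were dosed with compound for 16 h at 37 °C. LiveBLAzer B/G FRET substrate was then added for 2 h at room temperature, and fluorescence intensity was read to detect pathway agonism.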

[2] = qHTS assay for small molecules that induce genotoxicity in human embryonic kidney cells expressing luciferase-tagged ATAD5 (AID 651632); also: nearly all actives have a fitted effect of over 15% in size
Outline: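 Genotoxicity read-out via ATAD5-luciferase: HEK293T cells, 16 hr compound incubation at 37C, Amplite detection.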

[3] = qHTS assay for small molecule agonists of the p53 signaling pathway - cell viability (AID 651633; calls by dose curve;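 also: p53RE-bla HCT reporter cells with a stable beta-lactamase p53 reporter; series mostly up to about 83 µM; nearly all actives have a fitted effect of over 30% in size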)
Outline: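 p53RE-bla cells were treated with compound for 16 hours at 37 C. Cytotoxicity was then measured as CellTiter-Glo luminescence after 30 min at room temperature.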

[4] = qHTS assay for small molecules that induce genotoxicity in human embryonic kidney cells expressing luciferase-tagged ATAD5 - cell viability (AID 651634; calls by dose curve; also: nearly all actives have a fitted effect of over 25% in size)
Outline: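 Live-cell protease activity (CellTiter-Fluor, fluorescence) indicates viability. HEK293T cells with luciferase-tagged ATAD5; 15.5 hr compound treatment at 37C.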

[5] = qHTS assay for small molecule disruptors of the mitochondrial membrane potential - cell viability (AID 720634; calls by dose curve;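 also: human HepG2 liver cancer cells; series mostly up to about 83 µM; nearly all actives have a fitted effect of over 20% in size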)
Outline: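 Human hepatoma HepG2 cells were treated for 1 hr with test chemicals, then given m-MPI dye and CellTiter-Glo. Cell viability reflects luminescence proportional to cellular ATP.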

[6] = qHTS assay to test for compound auto fluorescence at 590 nm (red) in HepG2 cells (AID 720674)
Outline: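 Fluorescence at 590 nm emission following 540 nm excitation was recorded from HepG2 wells one hour after compound transfer, with DMSO-only wells as vehicle and Rose Bengal sodium equivalency as the scale.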

[7] = qHTS assay to test for compound auto fluorescence at 535 nm (green) in HepG2 cells (AID 720675)
[8] = qHTS assay to test for compound auto fluorescence at 460 nm (blue) in HEK293 cells (AID 720678)
Outline: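 After cell attachment (4-5 hr, 37C), compounds were pinned onto HEK293 monolayers in 10% dialyzed FBS medium. The blue channel (405/460 nm) was read following overnight culture. Equivalency was calculated against triamterene.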

[9] = qHTS assay to test for compound auto fluorescence at 590 nm (red) in HEK293 cells (AID 720679)
Outline: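 Plates of HEK293 cells (10% dialyzed FBS) are treated with 23 nL compound or DMSO vehicle after a 4-5 hr attachment period, incubated overnight at 37C, and read for red fluorescence at 540/590nm.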

[10] = qHTS assay to test for compound auto fluorescence at 535 nm (green) in HEK293 cells (AID 720680)
[11] = qHTS assay to test for compound auto fluorescence at 460 nm (blue) in HEK293 cell free culture (AID 720681)
Outline: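 Compounds were added to cell-free DMEM with 10% FBS and fluorescence read directly. The blue channel used 405 nm excitation and 460 nm emission, with triamterene as the reference fluorophore.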

[12] = qHTS assay to test for compound auto fluorescence at 535 nm (green) in HEK293 cell free culture (AID 720682)
Outline: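 Green-label autofluorescence (485 nm excitation, 535 nm emission) measured on compound added to cell-free culture medium (DMEM, 10% FBS). Output is expressed relative to fluorescein.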

[13] = qHTS assay to test for compound auto fluorescence at 590 nm (red) in HEK293 cell free culture (AID 720683)
Outline: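 Cell-free wells of DMEM with 10% FBS received compound, and intrinsic fluorescence was read at excitation/emission 540/590 nm. Values expressed as equivalence to Rose Bengal sodium.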

[14] = qHTS assay to test for compound auto fluorescence at 590 nm (red) in HepG2 cell free culture (AID 720684)
Outline: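 Compounds are added to culture medium (MEM, 10% FBS) lacking cells, then fluorescence is read at excitation 540 nm, emission 590 nm, with Rose Bengal sodium as the equivalency standard.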

[15] = qHTS assay to test for compound auto fluorescence at 460 nm (blue) in HepG2 cell free culture (AID 720685)
Outline: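 Compound (23 nL) or DMSO pinned into cell-free MEM with 10% FBS; blue fluorescence read at 405/460 nm excitation/emission, expressed as auto-fluorescence equivalency to triamterene.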

[16] = qHTS assay to test for compound auto fluorescence at 535 nm (green) in HepG2 cell free culture (AID 720686)
[17] = qHTS assay to test for compound auto fluorescence at 460 nm (blue) in HepG2 cells (AID 720687)
Outline: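 HepG2 cells in MEM with 10% FBS, attached overnight at 37 C, were exposed to compound or DMSO for 1 hr at 37 C, 5% CO2. Blue fluorescence was read at 405/460 nm, with triamterene as reference fluorophore.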

[18] = target: Glucocorticoid receptor (Homo sapiens) (UniProt P04150); test: qHTS assay to identify small molecule agonists of the glucocorticoid receptor (GR) signaling pathway (AID 720691; active = well fitted activation curve with a large enough effect in the signal ratio in the repeat runs, not every such curve was filed as active; the % refers to the signal ratio)
Outline: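 Beta-lactamase reporter activity, read as fluorescence intensity, was measured in GR-bla HeLa cells exposed to compounds for 18 h at 37 C and then loaded with LiveBLAzer B/G FRET substrate for 2 h at room temperature.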

[19] = target: Glucocorticoid receptor (Homo sapiens) (UniProt P04150); test: qHTS assay to identify small molecule antagonists of the glucocorticoid receptor (GR) signaling pathway (AID 720692; active = well fitted inhibition curve with a large enough effect in the signal ratio in the repeat runs, not every such curve was filed as active; the % refers to the signal ratio)
Outline: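 Fluorescence from cleaved LiveBLAzer B/G FRET substrate reports GRE-driven beta-lactamase in HeLa cells; compounds are tested against 5 nM dexamethasone (final) over 18 h at 37 C, substrate incubation 2 h at room temperature.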
% is scaled to controls: 0 for no effect and ±100 for the full control effect.

Chain of Glucocorticoid receptor (Homo sapiens) (P04150 whole entry, looked up): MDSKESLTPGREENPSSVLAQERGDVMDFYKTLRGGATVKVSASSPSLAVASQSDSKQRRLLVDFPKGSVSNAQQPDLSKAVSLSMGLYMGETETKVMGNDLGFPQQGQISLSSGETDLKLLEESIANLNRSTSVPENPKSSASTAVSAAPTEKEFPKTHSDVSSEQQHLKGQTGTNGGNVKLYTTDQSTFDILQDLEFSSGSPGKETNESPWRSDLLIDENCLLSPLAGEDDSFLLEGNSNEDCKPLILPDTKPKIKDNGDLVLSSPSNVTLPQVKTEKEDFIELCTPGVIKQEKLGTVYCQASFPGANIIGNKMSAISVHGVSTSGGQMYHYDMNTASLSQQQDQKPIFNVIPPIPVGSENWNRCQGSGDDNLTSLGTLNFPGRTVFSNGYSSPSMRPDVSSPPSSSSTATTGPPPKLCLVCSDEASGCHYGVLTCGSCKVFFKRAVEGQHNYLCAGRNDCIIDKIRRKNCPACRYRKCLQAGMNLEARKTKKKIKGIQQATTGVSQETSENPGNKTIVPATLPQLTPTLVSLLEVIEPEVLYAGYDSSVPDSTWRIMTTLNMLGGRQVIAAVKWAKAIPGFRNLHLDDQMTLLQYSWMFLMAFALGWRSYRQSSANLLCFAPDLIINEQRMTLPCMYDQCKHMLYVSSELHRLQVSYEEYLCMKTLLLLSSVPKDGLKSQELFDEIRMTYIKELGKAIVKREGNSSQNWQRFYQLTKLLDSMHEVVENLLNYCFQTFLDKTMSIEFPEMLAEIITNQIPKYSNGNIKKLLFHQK

CCOc1cc(N)c(Cl)cc1C(=O)NCC1CN(Cc2ccc(F)cc2)CCO1 (stereo not drawn)
inactive: Potency [1] | Potency [2] | Potency [3] | Potency [4] | Potency [5] | outcome [6] | outcome [7] | Potency [8] | outcome [9] | outcome [10] | Potency [11] | outcome [12] | outcome [13] | outcome [14] | Potency [15] | outcome [16] | Potency [17] | Potency [18] | Potency [19]

CC(=N\O)/C(C)=N/O
inactive: Potency [1] | Potency [2] | Potency [3] | Potency [4] | Potency [5] | outcome [6] | outcome [7] | Potency [8] | outcome [9] | outcome [10] | Potency [11] | outcome [12] | outcome [13] | outcome [14] | Potency [15] | outcome [16] | Potency [17]

CC1(C)C(=O)N(Br)C(=O)N1Cl
inactive: Potency [1] | Potency [2] | Potency [3] | Potency [4] | Potency [5] | outcome [6] | outcome [7] | Potency [8] | outcome [9] | outcome [10] | Potency [11] | outcome [12] | outcome [13] | outcome [14] | Potency [15] | outcome [16] | Potency [17]

CC(=O)[C@H]1CC[C@H]2[C@@H]3C[C@H](C)C4=CC(=O)CC[C@]4(C)[C@H]3[C@@H](O)C[C@]12C
inactive: Potency [1] | Potency [2] | Potency [3] | Potency [4] | Potency [5] | fluorescence, relative to Rose Bengal [6] 0.133% [at 18.6 µM] | fluorescence, % of fluorescein control [7] -0.105% [at 18.6 µM] | fluorescence, % of triamterene [8] -0.0231% [at 18.6 µM] | fluorescence, % of fluorescent control [9] -0.987% [at 18.6 µM] | fluorescence, % of fluorescein [10] 0.123% [at 18.6 µM] | fluorescence, % of fluorescent control [11] -0.0076% [at 18.6 µM] | activity change [12] -0.0137% [at 18.6 µM] | fluorescence, % of fluorescent control [13] -0.395% [at 18.6 µM] | fluorescence, % of Rose Bengal [14] -0.145% [at 18.6 µM] | fluorescence, % of fluorescent control [15] 0.0471% [at 18.6 µM] | fluorescence, % of fluorescein control [16] 0.189% [at 18.6 µM] | fluorescence, % of fluorescent control [17] 0.0065% [at 18.6 µM]

CCOC(=O)c1ccccc1C
inactive: Potency [1] | Potency [2] | Potency [3] | Potency [4] | Potency [5] | outcome [6] | outcome [7] | Potency [8] | outcome [9] | outcome [10] | Potency [11] | outcome [12] | outcome [13] | outcome [14] | Potency [15] | outcome [16] | Potency [17] | Potency [18] | Potency [19]

CCCCN(CCCC)CCCOC(=O)c1ccc(N)cc1
inactive: Potency [1] | Potency [2] | Potency [3] | Potency [4] | Potency [5] | fluorescence, relative to Rose Bengal [6] -0.556% [at 18.6 µM] | fluorescence, % of fluorescein control [7] 0.038% [at 18.6 µM] | fluorescence, % of triamterene [8] -0.0222% [at 18.6 µM] | fluorescence, % of fluorescent control [9] 0.141% [at 18.6 µM] | fluorescence, % of fluorescein [10] 0.0466% [at 18.6 µM] | fluorescence, % of fluorescent control [11] -0.0006% [at 18.6 µM] | activity change [12] -0.0464% [at 18.6 µM] | fluorescence, % of fluorescent control [13] 0.0804% [at 18.6 µM] | fluorescence, % of Rose Bengal [14] 0.0643% [at 18.6 µM] | fluorescence, % of fluorescent control [15] 0.138% [at 18.6 µM] | fluorescence, % of fluorescein control [16] -0.0572% [at 18.6 µM] | fluorescence, % of fluorescent control [17] -0.0696% [at 18.6 µM] | Potency [18] | Potency [19]
